Records with an inconclusive call do not appear. Activity calls are given as the source filed them. Unless noted, calls come from the whole dose curve; as a rule, active = well fitted curve in the direction sought with a large enough effect in the repeat runs; inconclusive = weak or mixed curves; inactive = no such curve, though single readings can be large; an effect the other way counts as inactive or inconclusive.
Experiments:
[1] = qHTS assay to identify small molecule antagonists of the androgen receptor (AR) signaling pathway using the MDA cell line in the presence of 0.5 nM R1881 - cell viability counter screen (AID 1259242); note: nearly all actives have a fitted effect of over 45% in size
Summary of the method: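 Viability of MDA-kb2 cells was multiplexed with the luciferase AR readout; after 16 hr with compounds and R1881 at 0.5 nM final, CellTiter-Fluor fluorescence was recorded.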

[2] = target: Androgen receptor (Homo sapiens) (UniProt P10275); assay: qHTS assay to identify small molecule antagonists of the androgen receptor (AR) signaling pathway using the MDA cell line in the presence of 0.5 nM R1881 (AID 1259243); note: nearly all actives have a fitted effect of over 50% in size
Sequence of Androgen receptor (Homo sapiens) (P10275 whole entry, looked up): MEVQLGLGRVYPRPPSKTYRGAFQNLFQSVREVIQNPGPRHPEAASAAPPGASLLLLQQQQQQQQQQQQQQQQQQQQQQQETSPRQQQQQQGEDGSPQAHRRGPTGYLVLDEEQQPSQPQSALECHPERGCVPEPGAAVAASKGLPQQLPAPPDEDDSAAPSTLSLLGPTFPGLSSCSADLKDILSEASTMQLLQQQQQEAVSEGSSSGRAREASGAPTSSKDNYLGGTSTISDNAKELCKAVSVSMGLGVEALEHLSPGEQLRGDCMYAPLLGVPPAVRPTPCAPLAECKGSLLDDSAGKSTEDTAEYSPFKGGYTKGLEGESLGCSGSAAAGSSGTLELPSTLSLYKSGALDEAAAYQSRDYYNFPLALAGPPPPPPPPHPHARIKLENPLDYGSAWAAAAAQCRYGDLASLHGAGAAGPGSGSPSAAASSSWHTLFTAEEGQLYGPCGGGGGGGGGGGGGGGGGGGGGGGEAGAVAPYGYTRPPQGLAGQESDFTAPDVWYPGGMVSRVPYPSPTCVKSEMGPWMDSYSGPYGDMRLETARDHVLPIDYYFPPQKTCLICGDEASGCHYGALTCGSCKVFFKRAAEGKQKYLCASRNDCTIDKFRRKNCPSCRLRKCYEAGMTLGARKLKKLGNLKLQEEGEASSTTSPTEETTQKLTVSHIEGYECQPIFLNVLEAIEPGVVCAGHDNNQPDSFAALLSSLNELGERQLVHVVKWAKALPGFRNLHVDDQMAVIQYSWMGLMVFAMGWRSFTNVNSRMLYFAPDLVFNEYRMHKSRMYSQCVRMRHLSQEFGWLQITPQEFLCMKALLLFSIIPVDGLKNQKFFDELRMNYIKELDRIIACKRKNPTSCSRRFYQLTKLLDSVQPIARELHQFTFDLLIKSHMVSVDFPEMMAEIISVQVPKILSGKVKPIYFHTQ
Summary of the method: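 Reporter cells cultured without CO2 receive test chemicals, then 0.5 nM R1881 final; after 16 hr at 37C, ONE-Glo is added and light output recorded.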

[3] = target: Estrogen receptor (Homo sapiens) (UniProt P03372); assay: qHTS assay to identify small molecule antagonists of the estrogen receptor alpha (ER-alpha) signaling pathway using the BG1 cell line in the presence of 0.1 nM 17-beta-estradiol (AID 1259244); note: nearly all actives have a fitted effect of over 50% in size
Sequence of Estrogen receptor (Homo sapiens) (P03372 whole entry, looked up): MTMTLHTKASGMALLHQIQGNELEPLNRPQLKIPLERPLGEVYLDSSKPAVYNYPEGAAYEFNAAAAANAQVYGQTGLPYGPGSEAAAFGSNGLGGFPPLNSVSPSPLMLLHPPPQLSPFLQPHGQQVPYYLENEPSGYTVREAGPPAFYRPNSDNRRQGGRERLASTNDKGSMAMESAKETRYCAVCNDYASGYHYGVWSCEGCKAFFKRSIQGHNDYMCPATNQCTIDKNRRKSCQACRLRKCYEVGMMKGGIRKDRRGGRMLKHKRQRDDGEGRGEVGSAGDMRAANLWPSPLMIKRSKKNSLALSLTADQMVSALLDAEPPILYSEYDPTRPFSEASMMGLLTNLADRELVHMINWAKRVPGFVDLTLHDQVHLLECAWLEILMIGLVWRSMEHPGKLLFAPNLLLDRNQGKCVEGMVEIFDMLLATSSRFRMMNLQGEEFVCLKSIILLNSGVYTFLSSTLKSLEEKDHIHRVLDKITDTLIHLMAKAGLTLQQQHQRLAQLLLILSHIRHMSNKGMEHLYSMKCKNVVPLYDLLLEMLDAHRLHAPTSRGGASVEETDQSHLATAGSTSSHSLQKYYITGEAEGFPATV
Summary of the method: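 Estradiol at 0.1 nM (final) stimulates the endogenous ER-alpha of VM7Luc4E2 cells carrying an ERE-driven luciferase; compounds are co-incubated 22 h at 37C and luciferase output quantified by luminescence.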

[4] = qHTS assay to identify small molecule phospholipidosis (PLD) inducers (AID 1259344; active = well fitted curve in the direction sought with a large enough effect; an effect the other way counts as inactive or inconclusive)
Summary of the method: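 HepG2 cells on collagen I, attached 4 h at 37 C, were co-treated with compound and LipidTOX Red dye for 24 h at 37 C, then fixed with paraformaldehyde plus Hoechst 33342 and imaged by high-content microscopy for phospholipid accumulation.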

[5] = qHTS assay to identify small molecule HDAC inhibitors (AID 1259364);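 note: wild-type HCT-116 cells with endogenous class I/II HDAC activity; top concentration of the series differs between compounds; nearly all actives have a fitted effect of over 45% in size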
Summary of the method: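 Read-out: luminescence of HDAC-Glo I/II reagent, 30 min RT, reflecting class I/II deacetylase activity in whole HCT-116 cells pre-exposed 2 h to DMSO-dissolved compounds.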

[6] = qHTS assay to identify small molecule HDAC inhibitors - cell viability counter screen (AID 1259365); note: series mostly up to about 92 µM; nearly all actives have a fitted effect of over 50% in size
Summary of the method: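 Following a 2hr exposure of overnight-plated wild-type HCT-116 cells to DMSO-delivered compounds, CellTiter-Glo was added and luminescence recorded after 30min at room temperature.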

[7] = qHTS assay to identify small molecule agonists of the sonic hedgehog signaling (Shh) pathway - cell viability counter screen (AID 1259366); note: nearly all actives have a fitted effect of over 50% in size
Summary of the method: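 After a 4hr attachment at 37C, NIH/3T3 cells bearing an integrated Gli1-driven luciferase reporter were dosed with compounds. Treatment lasted 24hr, with the final hour including CellTiter-Fluor for a fluorescence viability measurement.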

[8] = qHTS assay to identify small molecule antagonists of the sonic hedgehog signaling (Shh) pathway - cell viability counter screen (AID 1259367); note: nearly all actives have a fitted effect of over 55% in size
Summary of the method: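 NIH/3T3-derived Gli1-Luc reporter cells (2,000 per well) rested 4 hr at 37 C, then received DMSO compounds plus conditioned medium. After 23 hr of treatment, CellTiter-Fluor was added for 1 hr at 37C and fluorescence read.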

[9] = qHTS assay to identify small molecule agonists of the sonic hedgehog signaling (Shh) pathway (AID 1259368; calls by dose curve;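 note: NIH/3T3-derived 3T3Gli1-Luc cells carrying a stable Gli1-driven firefly luciferase reporter; series mostly up to about 92 µM; nearly all actives have a fitted effect of over 15% in size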)
Summary of the method: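 A Gli1 transcriptional response element controlled firefly luciferase in 3T3Gli1-Luc cells. Compounds and a positive control were added 4 hr after plating, and cells were incubated a further 24 hr at 37 C before luminescence detection.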

[10] = qHTS assay to identify small molecule antagonists of the sonic hedgehog signaling (Shh) pathway (AID 1259369; calls by dose curve; note: nearly all actives have a fitted effect of over 45% in size)
Summary of the method: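 For antagonist detection, the reporter line received test compounds together with conditioned medium, incubated 24hr at 37 C, 5% CO2, then luminescence was recorded following 30min room-temperature luciferase reagent incubation.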

[11] = qHTS assay to identify small molecule agonists of the androgen receptor (AR) signaling pathway in the presence of an antagonist - cell viability counter screen (AID 1259379);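 note: MDA-kb2 human breast cancer cells carrying an MMTV luciferase reporter; series mostly up to about 92 µM; nearly all actives have a fitted effect of over 25% in size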
Summary of the method: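 Seed MDA-kb2 at 3,000 cells/well; incubate 5 hr, 37C, 0% CO2. Add nilutamide to 3.0uM final, then pin compounds at 15 concentrations. Incubate 16 hr. Add CellTiter-Fluor at 15 hr, read fluorescence after 1 hr.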

[12] = qHTS assay to identify small molecule agonists of the estrogen receptor beta (ER-beta) signaling pathway - cell viability counter screen (AID 1259380); note: nearly all actives have a fitted effect of over 30% in size
Summary of the method: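 CellTiter-Glo read, 30 min RT, same wells as bla assay; cells ER-beta-UAS-bla HEK293T; 16 hr compound, 37C; medium 2% charcoal-stripped FBS.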

[13] = target: Androgen receptor (Homo sapiens) (UniProt P10275); assay: qHTS assay to identify small molecule agonists of the androgen receptor (AR) signaling pathway in the presence of an antagonist (AID 1259381; calls by dose curve; note: nearly all actives have a fitted effect of over 15% in size)
Summary of the method: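 Test compounds at 15 concentrations were incubated for 16hr with MDA-kb2 reporter cells in presence of 3.0uM nilutamide (final). Signal: ONE-Glo luciferase luminescence.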

[14] = qHTS assay to identify small molecule antagonists of the estrogen receptor beta (ER-beta) signaling pathway - cell viability counter screen (AID 1259382); note: series mostly up to about 92 µM; nearly all actives have a fitted effect of over 55% in size
Summary of the method: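 In this multiplexed counter screen, cells were seeded at 2,000 per well in medium with 2% charcoal-stripped FBS and incubated 6 hr before compound and 1nM final E2 were added. Sixteen hours later, ATP-based luminescence reported viability.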

[15] = target: Estrogen receptor (Homo sapiens) (UniProt P03372); assay: qHTS assay to identify small molecule agonists of the estrogen receptor alpha (ER-alpha) signaling pathway in the presence of an antagonist (AID 1259383; calls by dose curve; note: top concentration of the series differs between compounds; nearly all actives have a fitted effect of over 15% in size)
Summary of the method: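 Stably transfected VM7Luc4E2 reporter cells, kept 5 days in charcoal-stripped serum, received ICI-182,780 at 10.0nM final before compound addition. Following 22hr incubation at 37C and 5% CO2, luciferase signal was read by luminescence.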

[16] = qHTS assay to identify small molecule agonists or antagonists of the thyroid stimulating hormone receptor (TSHR) signaling pathway - wild type cell line counter screen (AID 1259384; calls by dose curve)
Summary of the method: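 Wild-type HEK293 cells were plated 18 h at 37 C/5% CO2, pin-dosed with compound plus Ro20-1724 medium, held 30 min at room temperature, then given cAMP-d2 and anti-cAMP-cryptate; fluorescence was read after 1 h. Fifteen concentrations, triplicate.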

[17] = qHTS assay to identify small molecule agonists of the estrogen receptor alpha (ER-alpha) signaling pathway in the presence of an antagonist - cell viability counter screen (AID 1259386);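 note: series mostly up to about 92 µM; cells exposed to compounds for 22 h at 37 °C before the viability read; nearly all actives have a fitted effect of over 30% in size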
Summary of the method: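 Viability counter screen using VM7Luc4E2 (full-length ER-alpha, four ERE-luciferase). The cells were treated with compounds alongside ICI-182,780 10.0nM for 22hr, and live-cell protease fluorescence was quantified with CellTiter-Fluor.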

[18] = target: Estrogen receptor beta (Homo sapiens) (UniProt Q92731); assay: qHTS assay to identify small molecule antagonists of the estrogen receptor beta (ER-beta) signaling pathway (AID 1259378; active = well fitted inhibition curve with a large enough effect in the signal ratio in the repeat runs, not every such curve was filed as active; the % refers to the signal ratio)
Sequence of Estrogen receptor beta (Homo sapiens) (Q92731 whole entry, looked up): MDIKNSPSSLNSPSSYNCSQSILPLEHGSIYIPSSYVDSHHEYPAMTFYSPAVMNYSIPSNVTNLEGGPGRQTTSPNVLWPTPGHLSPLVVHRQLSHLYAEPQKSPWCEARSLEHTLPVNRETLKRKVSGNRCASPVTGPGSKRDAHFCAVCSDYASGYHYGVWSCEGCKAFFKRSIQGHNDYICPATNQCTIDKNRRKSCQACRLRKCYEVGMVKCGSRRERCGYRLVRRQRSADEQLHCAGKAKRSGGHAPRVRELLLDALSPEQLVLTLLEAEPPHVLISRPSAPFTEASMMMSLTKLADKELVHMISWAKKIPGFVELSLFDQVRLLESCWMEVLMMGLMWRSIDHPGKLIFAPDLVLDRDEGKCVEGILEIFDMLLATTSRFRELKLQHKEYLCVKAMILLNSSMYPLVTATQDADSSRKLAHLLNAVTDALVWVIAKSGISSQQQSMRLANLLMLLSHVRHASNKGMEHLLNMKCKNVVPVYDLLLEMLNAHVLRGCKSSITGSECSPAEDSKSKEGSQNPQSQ
Summary of the method: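 ER-beta-UAS-bla HEK293T (GripTite) cells in 2% charcoal-stripped FBS medium were preincubated 6 hr at 37C, dosed with compound, then stimulated with 1 nM E2 (final) for 16 hr; beta-lactamase reporter read by B/G FRET fluorescence after 2 hr substrate loading.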

[19] = target: Estrogen receptor beta (Homo sapiens) (UniProt Q92731); assay: qHTS assay to identify small molecule agonists of the estrogen receptor beta (ER-beta) signaling pathway (AID 1259377; active = well fitted activation curve with a large enough effect in the signal ratio in the repeat runs, not every such curve was filed as active; the % refers to the signal ratio)
Summary of the method: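 In HEK293T cells bearing a UAS-beta-lactamase reporter under ER-beta control, DMSO-delivered compounds were incubated for 16 hr at 37C. Activity was detected as fluorescence 2 hours after LiveBLAzer B/G FRET substrate addition.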

[20] = target: Thyrotropin receptor (Homo sapiens) (UniProt P16473); assay: qHTS assay to identify small molecule antagonists of the thyroid stimulating hormone receptor (TSHR) signaling pathway (AID 1259385; calls by dose curve; note: nearly all actives have a fitted effect of over 20% in size)
Sequence of Thyrotropin receptor (Homo sapiens) (P16473 whole entry, looked up): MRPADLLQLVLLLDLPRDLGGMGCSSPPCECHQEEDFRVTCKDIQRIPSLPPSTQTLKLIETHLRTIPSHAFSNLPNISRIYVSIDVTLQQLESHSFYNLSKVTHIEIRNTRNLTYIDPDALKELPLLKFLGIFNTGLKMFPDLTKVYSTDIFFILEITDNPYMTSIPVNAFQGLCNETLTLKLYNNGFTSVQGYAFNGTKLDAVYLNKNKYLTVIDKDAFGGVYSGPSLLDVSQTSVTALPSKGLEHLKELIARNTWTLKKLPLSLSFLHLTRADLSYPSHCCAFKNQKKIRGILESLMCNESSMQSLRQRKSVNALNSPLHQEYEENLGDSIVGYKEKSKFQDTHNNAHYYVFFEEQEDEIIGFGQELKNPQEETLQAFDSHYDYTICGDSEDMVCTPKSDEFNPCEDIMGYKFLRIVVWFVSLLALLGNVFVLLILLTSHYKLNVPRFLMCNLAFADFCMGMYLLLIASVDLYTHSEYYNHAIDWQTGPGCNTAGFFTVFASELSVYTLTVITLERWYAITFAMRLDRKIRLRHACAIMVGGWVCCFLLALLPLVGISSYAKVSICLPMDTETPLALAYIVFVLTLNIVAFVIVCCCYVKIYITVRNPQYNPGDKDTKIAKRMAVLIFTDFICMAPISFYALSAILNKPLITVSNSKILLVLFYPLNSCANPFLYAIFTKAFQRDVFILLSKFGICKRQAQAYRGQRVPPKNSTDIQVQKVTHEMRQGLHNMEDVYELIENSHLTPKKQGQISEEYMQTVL
Summary of the method: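 TSHR-HEK293 cells were plated and held 18 h at 37C/5% CO2, then given compound plus Ro20-1724 and stimulated with TSH at 1.5 ng/mL final. After 30 min at room temperature, cAMP was detected with cAMP-d2/anti-cAMP-cryptate (1 h) by fluorescence.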

Measured: Potency

CCN(CC)C(C)C(=O)c1ccccc1 (centres undefined)
inactive: [1] | [2] | [3] | [4] | [5] | [6] | [7] | [8] | [9] | [10] | [11] | [12] | [13] | [14] | [15] | [16] | [17]

CC(Cl)(Cl)[N+](=O)[O-]
inactive: [1] | [2] | [3] | [5] | [6] | [7] | [8] | [9] | [10] | [18] | [11] | [12] | [13] | [14] | [16] | [17]

C#CCN1C(=O)COc2cc(F)c(N3C(=O)C4=C(CCCC4)C3=O)cc21
inactive: [1] | [2] | [3] | [5] | [6] | [7] | [8] | [9] | [19] | [11] | [12] | [13] | [14] | [15] | [20] | [17]

Cc1cnc[nH]1
inactive: [1] | [2] | [5] | [6] | [7] | [8] | [9] | [10] | [19] | [18] | [11] | [12] | [13] | [14] | [16] | [20] | [17]

c1cc2c(c(N3CCNCC3)c1)OCCO2
inactive: [1] | [2] | [3] | [4] | [6] | [7] | [8] | [9] | [10] | [19] | [18] | [11] | [12] | [13] | [14] | [15] | [20] | [17]

O=NN1CCCCC1
inactive: [1] | [2] | [5] | [6] | [7] | [8] | [9] | [10] | [19] | [18] | [11] | [12] | [13] | [14] | [16] | [20] | [17]

CCCCOP(=O)(O)OCCCC
inactive: [1] | [2] | [3] | [5] | [6] | [7] | [8] | [9] | [10] | [18] | [11] | [12] | [13] | [14] | [15] | [20] | [17]

O=C(O)c1ccc2[nH]cc(CCCCN3CC=C(c4ccccc4)CC3)c2c1
inactive: [1] | [2] | [3] | [4] | [5] | [6] | [7] | [8] | [9] | [11] | [12] | [13] | [14] | [16] | [20] | [17]

Reference: PubChem BioAssay (Tox21)
